One may read the AC50 as the midpoint of the concentration-response curve, whichever way the signal moves.

Activity calls are given as the source filed them. The calls were made as follows: active = hit-call score of the fitted dose curve at least 0.9, where 1 is the maximum; inactive = score below 0.9.

The values that follow come from PubChem BioAssay (EPA / NIEHS).

A short description of the first assay: CEETOX_H295R_ANDR: CeeTox H295R High-throughput Steroidogenesis Assay for Androstenedione (ANDR) (AID 2283436).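 Also: human H295R adrenal cells exposed for 48 h with androstenedione measured in medium.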 Conditions: actives raise or lower the signal. Put shortly: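 Read-out is androstenedione secreted into medium, measured by tandem mass spectrometry after liquid-liquid extraction. Cells were H295R, dosed for 48 h per modified OECD 456; activity fitted in both directions relative to DMSO.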
For `CCCCCCCCCC[N+](C)(C)[O-]`, the AC50 was 17 µM (active).

For the compound `O=C1OC(c2ccc(O)cc2)(c2ccc(O)cc2)c2ccccc21`, the compound was classed as inactive.

On to `CC1=C(C)S(=O)(=O)CCS1(=O)=O`, for which the outcome was inactive.

As to `CCN(CC)CCOc1ccc(C(=C(Cl)c2ccccc2)c2ccccc2)cc1`, the AC50 is 0.222 µM (active).

With `O=C(Oc1ccccc1)c1cccc(C(=O)Oc2ccccc2)c1`, the call was inactive.

Regarding `Cc1c(C)c2c(c(C)c1O)CCC(C)(COc1ccc(CC3SC(=O)NC3=O)cc1)O2` (stereo not drawn), the call was inactive.

Regarding `CCC(C)N(C)C(=O)c1cc2ccccc2c(-c2ccccc2Cl)n1` (stereo not drawn), the compound was called inactive.

Another assay is described as follows: CEETOX_H295R_CORTIC: CeeTox H295R High-throughput Steroidogenesis Assay for Corticosterone (CORTIC) (AID 2283437).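 Also: corticosterone secreted into medium quantified by mass spectrometry.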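 As to AC50: human H295R adrenal cells prestimulated with forskolin before chemical exposure.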 The following applies: actives raise or lower the signal. Put shortly:
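Corticosterone secreted into medium is measured by reverse-phase HPLC with tandem MS following liquid-liquid extraction. Cells are forskolin-stimulated (10 uM, 48 h) before 48 h test exposure; activity fitted in both directions against DMSO.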
As for `Nc1nc(Cl)nc2c1ncn2[C@H]1C[C@H](O)[C@@H](CO)O1`, the AC50 is 5.64 µM (active).

Turning to `CCCCCCCCCC[N+](C)(C)[O-]`, the outcome was inactive.

`Oc1ccc(O)cc1`: the compound was classed as inactive.

With `O=C(O)CN(CC(=O)O)CC(=O)O`, the compound was classed as inactive.

With `O=C1c2c(O)cccc2Cc2cccc(O)c21`, the call was inactive.

Turning to `CC1=C(C)S(=O)(=O)CCS1(=O)=O`, the outcome was inactive.

Turning to `CCN(CC)CCOc1ccc(C(=C(Cl)c2ccccc2)c2ccccc2)cc1`, the AC50 is 0.039 µM (active).

`Oc1ccccc1O`: the result was inactive.

Turning to `O=C1NC(=O)C(c2ccccc2)(c2ccccc2)N1`, the AC50 is 10.4 µM (active).

`CN(C)C(=O)NC1(c2ccccc2)CCN(CCC[C@]2(c3ccc(Cl)c(Cl)c3)CCCN(C(=O)c3ccccc3)C2)CC1`: the result was inactive.

Consider `O=C(Oc1ccccc1)c1cccc(C(=O)Oc2ccccc2)c1`, for which the AC50 is 72.7 µM (active).

For the compound `CC(=O)[C@@]1(O)CC[C@H]2[C@@H]3CCC4=CC(=O)CC[C@]4(C)[C@H]3CC[C@@]21C`, the compound was called inactive.

`CCCCc1nc2cccnc2n1Cc1ccc(-c2ccccc2-c2nnn[nH]2)cc1`: the call was inactive.

Consider `CC(C)(O)c1ccc(CNC(=O)c2cccnc2Oc2ccc(F)cc2)cc1`, for which the outcome was inactive.

On to `Cc1cc(Cc2ccc(N)c(C)c2)ccc1N`, for which the half-maximal activity concentration (AC50) was 0.458 µM (active).

`COc1ccc(C(=O)Nc2nc3ccccc3c(NCc3ccccc3)c2C#N)cc1`: the AC50 is 3.33 µM (active).

As for `S=c1[nH]c2ccccc2s1`, the outcome was inactive.

A further assay is described as follows: CEETOX_H295R_DOC: CeeTox H295R High-throughput Steroidogenesis Assay for DOC (AID 2283439). Conditions: actives raise or lower the signal. In short, it runs like this: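 Readout: 11-deoxycorticosterone in culture medium by reverse-phase C18 HPLC with ESI+ tandem MS after MTBE extraction. Cells: H295R, forskolin-primed (10 uM, 48 h), chemical-treated 48 h; DMSO 0.1% final. Activity fitted bidirectionally versus DMSO.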
Consider `Nc1nc(Cl)nc2c1ncn2[C@H]1C[C@H](O)[C@@H](CO)O1`, for which the AC50 was 0.201 µM (active).

In the case of `CCCCCCCCCC[N+](C)(C)[O-]`, the compound was classed as inactive.

For `Oc1ccc(O)cc1`, the AC50 is 2.16 µM (active).

Turning to `O=C(O)CN(CC(=O)O)CC(=O)O`, the result was inactive.

With `O=C1c2c(O)cccc2Cc2cccc(O)c21`, the outcome was inactive.

In the case of `CC(COCC(C)OC(=O)c1ccccc1)OC(=O)c1ccccc1` (stereo not drawn), the call was inactive.

For `CC1=C(C)S(=O)(=O)CCS1(=O)=O`, the compound was classed as inactive.

As to `CCN(CC)CCOc1ccc(C(=C(Cl)c2ccccc2)c2ccccc2)cc1`, the AC50 is 0.0456 µM (active).

For `Oc1ccccc1O`, the compound was classed as inactive.

For `O=C1NC(=O)C(c2ccccc2)(c2ccccc2)N1`, the compound was classed as inactive.

Regarding `CN(C)C(=O)NC1(c2ccccc2)CCN(CCC[C@]2(c3ccc(Cl)c(Cl)c3)CCCN(C(=O)c3ccccc3)C2)CC1`, the compound was classed as inactive.

`O=C(Oc1ccccc1)c1cccc(C(=O)Oc2ccccc2)c1`: the outcome was inactive.

Consider `CC(=O)[C@@]1(O)CC[C@H]2[C@@H]3CCC4=CC(=O)CC[C@]4(C)[C@H]3CC[C@@]21C`, for which the AC50 was 14.9 µM (active).

Regarding `CCCCc1nc2cccnc2n1Cc1ccc(-c2ccccc2-c2nnn[nH]2)cc1`, the concentration at half-maximal activity (AC50) was 10.1 µM (active).

Turning to `CC(C)(O)c1ccc(CNC(=O)c2cccnc2Oc2ccc(F)cc2)cc1`, the outcome was inactive.

Regarding `Cc1cc(Cc2ccc(N)c(C)c2)ccc1N`, the AC50 was 13.2 µM (active).

Consider `COc1ccc(C(=O)Nc2nc3ccccc3c(NCc3ccccc3)c2C#N)cc1`, for which the AC50 was 3.01 µM (active).

Turning to `S=c1[nH]c2ccccc2s1`, the outcome was inactive.

The next assay in a line: CEETOX_H295R_ESTRADIOL: CeeTox H295R High-throughput Steroidogenesis Assay for Estradiol (AID 2283440).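 Also: estradiol secreted into medium quantified by LC-MS/MS after dansyl derivatisation.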 Conditions: actives raise or lower the signal. In short, it runs like this:
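H295R, 48 h forskolin (10 uM) prestim → 48 h compound, 0.1% DMSO final. Estradiol in medium: MTBE extraction, dansyl chloride derivatization, LC-MS/MS. Fit bidirectional vs DMSO baseline; MTT viability in same wells.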
Consider `CCCCCCCCCC[N+](C)(C)[O-]`, for which the call was inactive.

Take `Oc1ccc(O)cc1`: the compound was classed as inactive.

For the compound `CC1=C(C)S(=O)(=O)CCS1(=O)=O`, the call was inactive.

For `CN(C)C(=O)NC1(c2ccccc2)CCN(CCC[C@]2(c3ccc(Cl)c(Cl)c3)CCCN(C(=O)c3ccccc3)C2)CC1`, the call was inactive.

Regarding `Cc1c(C)c2c(c(C)c1O)CCC(C)(COc1ccc(CC3SC(=O)NC3=O)cc1)O2` (stereo not drawn), the outcome was inactive.

As for `CCCCc1nc2cccnc2n1Cc1ccc(-c2ccccc2-c2nnn[nH]2)cc1`, the call was inactive.

Regarding `COc1ccc(C(=O)Nc2nc3ccccc3c(NCc3ccccc3)c2C#N)cc1`, the compound was classed as inactive.

With `CCC(C)N(C)C(=O)c1cc2ccccc2c(-c2ccccc2Cl)n1` (stereo not drawn), the result was inactive.

The next assay can be described thus: CEETOX_H295R_ESTRONE: CeeTox H295R High-throughput Steroidogenesis Assay for Estrone (AID 2283441).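 Also: estrone secreted into medium measured by LC-MS/MS after dansyl derivatization.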 Conditions: actives raise or lower the signal. In short, it runs like this:
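H295R cells prestimulated 48 h with 10 uM forskolin, then exposed 48 h to chemicals in 0.1% DMSO final; estrone in medium extracted with MTBE, dansyl-derivatized, quantified by HPLC-MS/MS; bidirectional fitting versus DMSO, viability by MTT.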
As to `CCCCCCCCCC[N+](C)(C)[O-]`, the outcome was inactive.

Regarding `Oc1ccc(O)cc1`, the compound was classed as inactive.

Turning to `CC1=C(C)S(=O)(=O)CCS1(=O)=O`, the result was inactive.

With `CN(C)C(=O)NC1(c2ccccc2)CCN(CCC[C@]2(c3ccc(Cl)c(Cl)c3)CCCN(C(=O)c3ccccc3)C2)CC1`, the compound was called inactive.

On to `Cc1c(C)c2c(c(C)c1O)CCC(C)(COc1ccc(CC3SC(=O)NC3=O)cc1)O2` (stereo not drawn), for which the result was inactive.

Take `CCCCc1nc2cccnc2n1Cc1ccc(-c2ccccc2-c2nnn[nH]2)cc1`: the compound was called inactive.

As for `COc1ccc(C(=O)Nc2nc3ccccc3c(NCc3ccccc3)c2C#N)cc1`, the compound was called inactive.

In the case of `CCC(C)N(C)C(=O)c1cc2ccccc2c(-c2ccccc2Cl)n1` (stereo not drawn), the compound was called inactive.
